Bead autofluor = flagged as autofluorescent in microsphere protease counterscreen; AID 624483; compound autofluorescence counterscreen, microsphere flow cytometry; hits give high values; fluorescence intensity (test concentration not listed); hit rate 3.1% among 360,000; in the data active = fluorescence intensity above about 16000; inconclusive = no clear call, values can overlap the other calls
BoNT-A LC inh2 = inhibitors of Botulinum neurotoxin A light chain protease; multiplex microsphere protease substrate cleavage, flow cytometry; inhibition, % at 10 µM; hit rate 0.17% among 360,000
MazF activator = MazEF (E. coli) toxin RNase activation | P0AE70 | FAM/BHQ RNA-DNA oligo cleavage fluorescence, 5 h | activation, % at 20 µM | hit rate 0.32% among 350,000; in the data active = activation above about 50%
Target sequence (P0AE70 whole entry, looked up): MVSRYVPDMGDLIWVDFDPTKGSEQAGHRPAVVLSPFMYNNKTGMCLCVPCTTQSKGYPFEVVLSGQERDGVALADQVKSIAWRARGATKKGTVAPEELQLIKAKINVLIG
BoNT F protease = BoNT F light chain protease inhibition. Multiplex microsphere protease cleavage assay, flow cytometry. inhibition, % at 10 µM. hit rate 0.22% among 360,000. AID 588497; in the data active = inhibition above about 35%, passing the limit was not always enough; inconclusive = no clear call, values can overlap the other calls
Anthrax LF inh2 = inhibitors of Bacillus anthracis lethal factor protease | multiplex microsphere protease cleavage assay, LF | inhibition, % at 10 µM | hit rate 0.12% among 360,000 | P15917
A number is an active result. The list is not random: actives were taken first. Their share in the collection is about 3.7%. Cut-off read from the data, not from the text of the source, unless noted: active = inhibition above about 30%; inconclusive = no clear call, values can overlap the other calls; inactive = below that.

For Cc1ccnc(NS(=O)(=O)c2ccc(N=CC3=C(O)CC(C)(C)CC3=O)cc2)n1 the results were Bead autofluor 22067, BoNT-A LC inh2 inconclusive, MazF activator inactive, BoNT F protease inactive and Anthrax LF inh2 inactive.
`CC(=O)N1CCN(c2ccc(N=Cc3c(O)n(Cc4ccccc4)c(=O)[nH]c3=O)cc2)CC1` gave Bead autofluor inactive, BoNT-A LC inh2 inactive, MazF activator 77, BoNT F protease inactive and Anthrax LF inh2 inactive.
`COc1ccc(Cc2c(-c3ccc(OC)c(OC)c3)nc3ccc(C)cn23)c(C)c1` gave Bead autofluor inactive, BoNT-A LC inh2 inactive, BoNT F protease inactive and Anthrax LF inh2 inactive.
For Cc1ccc(N(CC(=O)N2CCn3c2nc2ccccc23)S(=O)(=O)c2c(C)n[nH]c2C)cc1 the results were Bead autofluor 17135, BoNT-A LC inh2 inactive, MazF activator inactive, BoNT F protease inactive and Anthrax LF inh2 inactive.
For COCc1cccc(-c2csc(C(NC(C)=O)c3ccc(F)c(F)c3)n2)c1 (centres undefined) the results were Bead autofluor inactive, BoNT-A LC inh2 inactive, BoNT F protease inactive and Anthrax LF inh2 inactive.
`O=C(NCCN1CCN(C(=O)c2ccc([N+](=O)[O-])cc2)CC1)C(=O)Nc1ccc(F)cc1` gave Bead autofluor inactive, BoNT-A LC inh2 inactive, MazF activator inactive, BoNT F protease inactive and Anthrax LF inh2 inactive.
For CCn1cnnc1SCC(=O)Nc1ccccc1C(=O)NC1CC1 the results were Bead autofluor inactive, BoNT-A LC inh2 inactive, MazF activator inactive, BoNT F protease inactive and Anthrax LF inh2 inactive.
For Cc1ccnc(NS(=O)(=O)c2ccc(N=Cc3c(O)n(C)c(=O)n(C)c3=O)cc2)n1 the results were Bead autofluor inactive, BoNT-A LC inh2 inactive, MazF activator inactive, BoNT F protease inactive and Anthrax LF inh2 inactive.
CN(C)c1nc(NS(=O)(=O)c2ccc(Cl)cc2)nc(N(C)C)n1 was read as Bead autofluor 16435, BoNT-A LC inh2 inactive, MazF activator inactive, BoNT F protease inactive and Anthrax LF inh2 inactive.
Screening C=CCn1c(=N)c(S(=O)(=O)c2ccc(C)c(C)c2)cc2c(=O)n3ccccc3nc21 returned Bead autofluor inactive, BoNT-A LC inh2 inactive, MazF activator 183, BoNT F protease inactive and Anthrax LF inh2 inactive.
`CC(C)(C)C(=O)NC(=C(Cl)Cl)P(=O)(O)O` gave Bead autofluor 24171, BoNT-A LC inh2 inactive, MazF activator inactive, BoNT F protease inactive and Anthrax LF inh2 inactive.
For CCOc1ccc(C(=O)N(CN2CCCC2=O)c2cccc(Cl)c2)cc1 the results were Bead autofluor inactive, BoNT-A LC inh2 inactive, MazF activator inactive, BoNT F protease inactive and Anthrax LF inh2 inactive.
For O=C(c1ccc2nc3ccccc3c(=O)n2c1)N1CCN(Cc2ccc3c(c2)OCO3)CC1 the results were Bead autofluor inactive, BoNT-A LC inh2 inactive, MazF activator inactive, BoNT F protease inactive and Anthrax LF inh2 inactive.
For CSc1ccccc1NC(=O)CSCc1ccccc1Br the results were Bead autofluor inactive, BoNT-A LC inh2 inactive, MazF activator inactive, BoNT F protease inactive and Anthrax LF inh2 inactive.
Cc1cc(NC(=O)CS(=O)c2cn(Cc3cccc(Cl)c3)c3ccccc23)no1 (centres undefined) was read as Bead autofluor inactive, BoNT-A LC inh2 inactive, BoNT F protease inactive and Anthrax LF inh2 inactive.
Screening Cc1cc(NC(=O)CSc2nc(-c3ccc(Cl)cc3)cs2)no1 returned Bead autofluor 20504, BoNT-A LC inh2 inconclusive, MazF activator 77, BoNT F protease inactive and Anthrax LF inh2 inactive.
Screening Cc1ccc(N2C(=O)N(CC(=O)NCc3ccc(Cl)cc3)C(=O)C2C)cc1 (centres undefined) returned Bead autofluor inactive, BoNT-A LC inh2 inactive, MazF activator inactive, BoNT F protease inactive and Anthrax LF inh2 inactive.
Screening O=C(NCc1ccccn1)c1cccs1 returned Bead autofluor 17079, BoNT-A LC inh2 inconclusive, MazF activator inactive, BoNT F protease inactive and Anthrax LF inh2 inactive.
C=CCOC(=O)C1=C(C)Nc2nnnn2C1c1cccs1 (centres undefined) was read as Bead autofluor 17729, BoNT-A LC inh2 inactive, MazF activator inactive, BoNT F protease inactive and Anthrax LF inh2 inactive.
`CCCCOCCCNC(=O)C[C@@H]1C[C@@]2(C(=O)OCC)CCC=C2N(Cc2cccc3ccccc23)C1=O` gave Bead autofluor inactive, BoNT-A LC inh2 inactive, BoNT F protease inactive and Anthrax LF inh2 inactive.
CCn1c(SCC(=O)c2ccc(OC)cc2)nnc1C1CC1 was read as Bead autofluor inactive, BoNT-A LC inh2 inactive, MazF activator inactive, BoNT F protease inactive and Anthrax LF inh2 inactive.
`CCC(CC)NC(=O)C1CCN(S(=O)(=O)c2cccs2)CC1` gave Bead autofluor 23956, BoNT-A LC inh2 inactive, MazF activator inactive, BoNT F protease inactive and Anthrax LF inh2 inactive.
